Screening results: PubChem BioAssay, several laboratories
This is a sample that favours compounds with a hit; in the whole collection about 1% have one here.
Mtb betalactam: beta-lactam sensitization of Mtb H37Rv, H37Rv; hit rate 0.27% among 330,000; AID 434955, 2010; M. tuberculosis H37Rv growth with meropenem, percent inhibition; inhibition, % at 25 µM; call rule not given here;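 note: growth measured after seven days incubation then overnight dye step; 0% = bacteria only wells and 100% = bacteria with antibiotic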
PriA SSB inh: inhibitors of Klebsiella pneumoniae PriA binding to SSB C-terminal tail, primary screen, biochemical, AlphaScreen. AID 1272365, 2023. AlphaScreen SSBct-PriA binding, biotinylated peptide. inhibition, % at 33 µM. PriA–SSB C-terminal tail interaction (Klebsiella pneumoniae). hit rate 0.6% among 430,000; in the data active = inhibition mostly above about 37%, no sharp cut-off; inactive = mostly below about 20%;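 note: plate controls were negative control peptide for no effect and reference peptide for full effect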
Sa RN4220 lethal: growth inhibition of S. aureus RN4220, primary screen, OD600; hit rate 0.33% among 330,000; 16 h; inhibition, % (test concentration not listed); in the data active = inhibition above about 85%;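 note: plate controls were untreated cells for no effect and reference antibiotic for full effect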
Mtb hypoxia inh: PubChem AID 1159583 | M. tuberculosis hypoxia-regulated fluorescent reporter, fluorescence | fluorescence inhibition, % (concentration not given with the values) | hit rate 0.1% among 300,000; in the data active = fluorescence inhibition mostly above about 23%, no sharp cut-off; inactive = mostly below about 17%
ugtP null kill: growth inhibition of ugtP-null S. aureus, primary screen, RN4220 ugtP deletion, OD600; 16 h; growth inhibition, % (no concentration beside the values); hit rate 0.54% among 330,000; AID 1259309, 2017; in the data active = growth inhibition above about 68%;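 note: plate controls were untreated wells for no effect and antibiotic for full effect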
Numbers without * were called inactive; i = inactive; ? = inconclusive; / = not tested or not shown.

SMILES	Mtb betalactam	PriA SSB inh	Sa RN4220 lethal	Mtb hypoxia inh	ugtP null kill
CCCC(=O)Nc1[nH]c(=S)c(C#N)c(-c2ccc(OC(=O)CCC)cc2)c1C#N	/	97.0*	/	/	/
NS(=O)(=O)c1ccc(Nc2ccc3cc(S(=O)(=O)N4CCCCC4)ccc3n2)cc1	0.8	-15.4	-1.3	1.0	-9.2
O=C(O)CCc1ccc(-c2ccccc2)n1-c1cccc(C(=O)O)c1	-4.9	-9.9	1.8	3.6	1.1
O=C(/C=C/c1ccccc1)N(CCn1cccn1)c1nc2ccccc2s1	/	2.0	/	/	/
Cn1cccc1Cc1nnc(SCC(=O)Nc2ccccc2F)n1-c1ccccc1	/	37.0*	/	/	/
COCCCNc1nc2cc(OC)c(OC)cc2c2nc(-c3ccccc3)nn12	7.8	1.0	24.8	-6.1	10.6
CCCC(=O)Nc1cccc2c1CCCC2	9.4	-4.0	3.4	6.4	-5.6
O=C(NNC1=C(C(=O)C(F)(F)F)CCC1)c1ccccc1O	86.0	0.8	100.2*	-8.1	100.9*
CCN(CC)CCOC(=O)c1ccc(NC(=O)CCCN2C(=O)/C(=C\c3cccs3)SC2=S)cc1	50.8	42.1*	-0.5	12.3	-7.6
CCOC(=O)c1cccc2c1-c1ccccc1C2=NO	/	-14.4	-1.1	1.0	87.9*
O=C(NCCOc1ccc(-c2ccc(F)cc2)nn1)C1c2ccccc2Oc2ccccc21	/	-17.0	/	/	/
CCCN1CCCc2cc(CCNS(=O)(=O)c3ccc(C)cc3C)ccc21	/	41.0*	/	/	/
O=C(CN1CC(=O)Oc2ccccc21)Nc1nc(-c2ccccn2)cs1	/	100.0*	/	/	/
CCN(CC)CCN(C(=O)CCS(=O)(=O)c1ccccc1)c1nc2cc3c(cc2s1)OCO3	-5.3	-1.7	3.9	6.9	-4.3
Cc1nc(SCc2ccccc2F)[nH]c(=O)c1CC(=O)Nc1nc2ccccc2s1	/	11.0	/	/	/
COc1cc(NCCCC(C)N)c2ncccc2c1 (stereo not given)	/	49.2*	-15.5	19.9	-4.3
COc1ccc2nc(N(CCCn3ccnc3)C(=O)/C=C/c3cccs3)sc2c1	/	53.0*	/	/	/
CCN(Cc1cnc2ccccn12)S(=O)(=O)c1cccnc1	/	-2.0	/	/	/
O=C(NCCn1nc(-c2ccncc2)ccc1=O)c1cccc2ccccc12	/	4.0	/	/	/
COc1ccc(C(=O)Cn2nc(CNc3ccc(Br)cc3)[n+]3c2CCCCC3)cc1	99.4	11.1	98.8*	/	98.2*
COc1ccccc1/C=C1\SC(=S)N(NS(=O)(=O)c2ccc(C)cc2)C1=O	-0.9	-1.4	95.5*	-19.2	81.5
C=CCn1c(SC)nc2scc(-c3ccc(C)cc3)c2c1=O	/	-19.0	/	/	/
Cc1ccc(NCc2ccc(O)c3ncccc23)cc1C	1.5	40.9*	-1.5	-6.6	-7.3
CN(C)c1ccc(NC(=S)c2ccccn2)cc1	64.1	64.3	5.7	16.0	25.6
O=C(CN1C(=O)NC2(CCCC2)C1=O)Nc1nc(-c2ccccn2)cs1	/	97.8*	/	/	/
SMILES	Mtb betalactam	PriA SSB inh	Sa RN4220 lethal	Mtb hypoxia inh	ugtP null kill
O=C(N/N=C/c1cccc2nccnc12)c1ccccc1O	99.5	i	/	/	/
O=C(Nc1nc(-c2ccccn2)cs1)c1ccccc1F	/	94.0*	/	/	/
CC(=NNC(=O)c1ccc(NS(=O)(=O)c2cccs2)cc1)c1ccccn1	/	39.2*	7.4	16.2	-5.3
Cc1csc(=O)n1CC(=O)Nc1nc(-c2ccccn2)cs1	/	107.0*	/	/	/
CCCn1nnc(NC(=S)NC(=O)c2ccccc2OC)n1	-0.9	1.1	28.4	32.9*	2.5
CCCN1CCCc2cc(CCNC(=O)C(=O)Nc3ccc(C)c(C)c3)ccc21	/	36.0	/	/	/
N=C1CCC(=N)c2c1c(O)c1ccccc1c2O	7.3	73.8*	/	/	/
CN(C)C(=S)NN=C(c1ccccn1)c1ccccn1	/	161.5*	/	/	/
CCCN1CCCc2cc(CCNC(=O)C(=O)Nc3cc(C)ccc3C)ccc21	/	29.0	/	/	/
CCCCCCc1cc2cc(-c3nnc(-c4ccccc4O)o3)c(=O)oc2cc1O	?	-11.3	66.8	-10.1	97.4*
O=C(NCCSc1c[nH]c2ccccc12)C1(c2ccc(Cl)cc2)CCCC1	/	-1.0	/	/	/
O=C(c1cc(-c2ccccc2)on1)N1CCC(c2ccsc2)CC1	/	-10.0	/	/	/
CC(C)Cn1[nH]c2c3c(ccc2c1=O)C(=O)c1ccccc1C3=O	91.7	7.0	89.0*	-3.4	85.5*
CC(=O)c1c(N2CCOCC2)nc2ccc(Br)cc2c1-c1ccccc1	-1.2	3.0	-7.3	13.5	85.1*
O=c1[nH]c(-c2ccccn2)cs1	/	63.3*	/	/	/
COc1ccc(-c2cc3c(=O)n(CC(=O)Nc4cccc(Cl)c4)nc(C)n3n2)cc1	2.0	44.3*	/	/	/
